Pf Dd2 inh – P. falciparum Dd2 growth inhibitors, primary screen, SYBR Green fluorescence, single dose replicates. 72 h; stronger effect = lower value. activity change, % at 10 µM. 94,000 tested, 2.3% active. AID 1159554, 2015; in the data active = activity change below about -80%; inconclusive = no clear call, values can overlap the other calls
T cruzi growth – T. cruzi intracellular proliferation inhibitors, primary screen, cell-based, beta-gal Tulahuen parasites, NIH3T3 host, luminescence; T. cruzi beta-gal in NIH3T3, GalScreen luminescence, 90 h; 77,000 tested, 5.9% active; inhibition, % at 8.34 µM;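 active = mean inhibition above about 93%, with at least 55% of replicates each passing it, limit read from the data, passing the limit was not always enough; inconclusive = only one of those two conditions holds; inactive = neither condition holds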
C diff HTS – C. difficile growth inhibitors, primary screen, HTS; Clostridium difficile clinical isolate growth, OD600, 24 h; stronger effect = lower value; growth activity, negative = inhibition, % at 16 µg/mL (by protocol); 86,000 tested, 0.25% active; AID 1259249, 2017;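 active = mean growth activity at or below -80% and every replicate also at or below -80%; inconclusive = mean at or below -80% but some replicate above -80%; inactive = mean growth activity above -80%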;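 also: 0% = DMSO wells and -100% = levofloxacin 16 µg/mL wells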
* = called active by the depositor. Only some compounds are listed: those with a hit (about 6.7% of all), similar ones and a draw of the others.

What do the screens show for `C[C@H](CO)N1C[C@H](C)[C@H](CN(C)Cc2ccc(C(=O)Nc3ccccc3N)cc2)Oc2c(NC(=O)c3cnccn3)cccc2C1=O`?
Pf Dd2 inh: -86.0*; C diff HTS: 4.9

How did COc1ccc(NC(=O)N(C)C[C@@H]2Oc3ccc(NC(=O)Cc4cn(C)c5ccccc45)cc3CC(=O)N([C@@H](C)CO)C[C@@H]2C)cc1 do in these assays?
Pf Dd2 inh: -46.3; T cruzi growth: 38.5; C diff HTS: 0.5

Results for COC(=O)C[C@@H]1C[C@H]2c3cc(NC(=O)Nc4ccccc4)ccc3O[C@H]2[C@@H](CO)O1 ?
Pf Dd2 inh: 22.9; T cruzi growth: 5.1; C diff HTS: 8.2

How did CC(C)NC(=O)N1C[C@@H]2[C@H](c3ccccc31)[C@@H](CO)N2C(=O)Nc1cccc(F)c1 do in these assays?
Pf Dd2 inh: 5.1; T cruzi growth: -3.5; C diff HTS: -2.9

Results for CO[C@@H]1CN(C)C(=O)c2ccc(NC(=O)C3CCC3)cc2OC[C@@H](C)N(C(=O)NC(C)C)C[C@H]1C ?
Pf Dd2 inh: 7.8; T cruzi growth: -3.7; C diff HTS: -3.1

Results for CC(C)CNC[C@@H]1[C@@H](c2ccccc2)[C@@H](CO)N1Cc1ccc(F)cc1 ?
Pf Dd2 inh: -91.1*; C diff HTS: 19.6

Results for C[C@@H]1CCCCO[C@H](CN(C)S(=O)(=O)c2ccc(Cl)cc2)[C@@H](C)CN([C@H](C)CO)C(=O)c2cc(NC(=O)Nc3ccccc3)ccc2O1 ?
Pf Dd2 inh: -60.7; T cruzi growth: 64.1

What do the screens show for `C[C@H]1CCCCO[C@@H](CN(C)Cc2ccc3c(c2)OCO3)[C@@H](C)CN([C@@H](C)CO)C(=O)c2cc(NC(=O)Cc3ccccc3)ccc2O1`?
Pf Dd2 inh: -83.0*; T cruzi growth: 109.4; C diff HTS: -3.4

How did N#C[C@@H]1[C@@H](c2ccc(C#CC3CCCC3)cc2)[C@H](CO)N1C(=O)Nc1ccc(F)cc1 do in these assays?
Pf Dd2 inh: -24.3; T cruzi growth: 91.7; C diff HTS: -0.2

How did C[C@H]1CCCCO[C@@H](CN(C)S(=O)(=O)c2ccccc2)[C@@H](C)CN([C@@H](C)CO)C(=O)c2cc(NS(=O)(=O)c3ccccc3)ccc2O1 do in these assays?
Pf Dd2 inh: -54.1; T cruzi growth: 51.8

How did C[C@@H]1CCCCO[C@@H](CN(C)C(=O)Nc2ccccc2)[C@@H](C)CN([C@@H](C)CO)C(=O)c2cc(NC(=O)Nc3ccc(C(F)(F)F)cc3)ccc2O1 do in these assays?
Pf Dd2 inh: inconclusive; C diff HTS: -6.9

How did C[C@H]1CN([C@@H](C)CO)C(=O)c2cc(NC(=O)Cc3cn(C)c4ccccc34)ccc2O[C@@H]1CN(C)S(=O)(=O)c1cccs1 do in these assays?
Pf Dd2 inh: -70.2; T cruzi growth: 32.2

What do the screens show for `O=C(Nc1ccccc1F)N1C[C@H]2[C@@H](c3ccccc31)[C@@H](CO)N2C(=O)c1ccccn1`?
Pf Dd2 inh: 6.9; T cruzi growth: 11.7; C diff HTS: 6.7

Results for COc1ccccc1-c1ccc([C@@H]2[C@H]3CN(C(=O)c4ccncc4)CCCCN3[C@H]2CO)cc1 ?
Pf Dd2 inh: 19.5; T cruzi growth: -17.3; C diff HTS: -5.8

Results for C[C@@H]1CN([C@H](C)CO)C(=O)c2cc(NC(=O)Nc3ccc4c(c3)OCO4)ccc2O[C@@H](C)CCCCO[C@@H]1CN(C)Cc1ccc(Cl)c(Cl)c1 ?
Pf Dd2 inh: -87.8*; T cruzi growth: 71.0; C diff HTS: 6.3

What do the screens show for `CCCN(C)C[C@H]1Oc2cc(C#Cc3ccccc3OC)ccc2S(=O)(=O)N([C@H](C)CO)C[C@H]1C`?
Pf Dd2 inh: -80.7*; T cruzi growth: 78.6; C diff HTS: 2.5

Results for C[C@@H]1CN([C@@H](C)CO)C(=O)Cc2cc(NC(=O)CCN3CCOCC3)ccc2O[C@H]1CN(C)S(C)(=O)=O ?
Pf Dd2 inh: 9.4; T cruzi growth: -13.3; C diff HTS: -1.3

How did CNC[C@@H]1OCCCC[C@@H](C)Oc2ccc(NC(=O)c3ccccc3)cc2C(=O)N([C@@H](C)CO)C[C@H]1C do in these assays?
Pf Dd2 inh: 14.9; T cruzi growth: 46.6; C diff HTS: -4.3

Results for C[C@@H]1CCCCO[C@@H](CN(C)C(=O)Nc2ccccc2)[C@H](C)CN([C@@H](C)CO)C(=O)c2cc(NC(=O)c3ccncc3)ccc2O1 ?
Pf Dd2 inh: -7.3; T cruzi growth: 17.8; C diff HTS: 11.2

Results for C[C@H](CO)N1C[C@H](C)[C@H](CN(C)S(=O)(=O)c2ccc(F)cc2)Oc2c(NC(=O)CCCCCC(=O)Nc3ccccc3N)cccc2C1=O ?
Pf Dd2 inh: -83.3*; C diff HTS: -8.2

What do the screens show for `COc1ccc(CN2C[C@@H](C)[C@H](OC)CN(C)C(=O)c3ccc(NC(=O)c4nc5ccccc5s4)cc3OC[C@H]2C)cc1`?
Pf Dd2 inh: -87.8*; T cruzi growth: 91.4; C diff HTS: 9.5
